JMJD2A Tudor inh – inhibitors of human JMJD2A Tudor domain | 390,000 compounds, 4.4% hits | AlphaScreen JMJD2A-Tudor / H3K4me3 peptide binding | Potency, µM (top dose mostly 114 µM), for inactives: at the highest dose activity change, negative = inhibition, most hits filed as inhibitors | AID 504339; further: potency means the concentration at half of the fitted maximal effect; on the % scale 0 is the no-effect control and ±100 the full control effect; nearly all actives have a fitted effect of over 50% in size
Target sequence (O75164 whole entry, looked up, the tested form may be a part): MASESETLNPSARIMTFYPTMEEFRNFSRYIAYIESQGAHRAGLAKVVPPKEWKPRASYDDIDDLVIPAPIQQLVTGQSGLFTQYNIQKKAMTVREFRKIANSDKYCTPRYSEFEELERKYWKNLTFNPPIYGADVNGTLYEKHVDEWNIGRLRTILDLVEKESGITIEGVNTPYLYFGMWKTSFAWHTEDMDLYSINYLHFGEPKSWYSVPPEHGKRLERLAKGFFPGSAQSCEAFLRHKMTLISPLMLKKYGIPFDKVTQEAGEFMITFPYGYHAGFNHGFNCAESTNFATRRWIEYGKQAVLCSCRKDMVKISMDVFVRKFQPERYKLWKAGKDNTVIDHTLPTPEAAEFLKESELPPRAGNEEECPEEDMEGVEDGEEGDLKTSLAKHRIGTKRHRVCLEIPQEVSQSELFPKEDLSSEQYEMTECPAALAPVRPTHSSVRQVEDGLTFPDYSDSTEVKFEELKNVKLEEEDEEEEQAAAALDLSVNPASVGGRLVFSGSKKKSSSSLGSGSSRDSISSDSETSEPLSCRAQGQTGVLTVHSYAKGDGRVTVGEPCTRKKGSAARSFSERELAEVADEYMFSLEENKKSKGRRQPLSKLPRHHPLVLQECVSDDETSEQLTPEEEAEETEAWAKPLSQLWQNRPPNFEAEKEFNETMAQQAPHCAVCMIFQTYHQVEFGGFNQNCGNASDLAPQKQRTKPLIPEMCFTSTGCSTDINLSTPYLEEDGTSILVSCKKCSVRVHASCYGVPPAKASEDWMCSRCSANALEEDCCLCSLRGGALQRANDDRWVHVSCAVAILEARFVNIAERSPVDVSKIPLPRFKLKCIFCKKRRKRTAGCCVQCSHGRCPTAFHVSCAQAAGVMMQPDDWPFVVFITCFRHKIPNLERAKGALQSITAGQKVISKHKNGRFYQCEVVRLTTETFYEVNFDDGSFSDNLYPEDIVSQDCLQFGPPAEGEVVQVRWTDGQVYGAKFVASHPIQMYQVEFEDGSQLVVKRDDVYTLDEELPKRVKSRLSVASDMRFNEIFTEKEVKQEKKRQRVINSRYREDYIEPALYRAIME
L3MBTL1 block – blocks human L3MBTL1 | Q9Y468 | AlphaScreen L3MBTL1–H3K9me1 peptide binding | Potency, µM (highest dose often 57.1 µM), for inactives: top-dose activity, negative = inhibition, most hits filed as inhibitors | 230,000 compounds, 0.66% hits; further: potency means the concentration at half of the fitted maximal effect; on the % scale 0 is the no-effect control and ±100 the full control effect; nearly all actives have a fitted effect of over 60% in size
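AlphaScreen assay: L3MBTL1 (50 nM final) was preincubated 30 min at room temperature with biotinylated H3(1-15)K9me1 peptide (75 nM final), then 30 min with library compounds; streptavidin donor and nickel chelate acceptor beads (10 ug/mL final) added, 30 min dark.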
HP1b chromo inh – blocks HP1-beta chromodomain binding to methylated histone tails; Potency, µM (highest dose often 114 µM), for the others: at the highest dose activity change, negative = inhibition, actives largely listed as inhibitors; AID 540317; 390,000 compounds, 0.56% hits; P83916; AlphaScreen HP1-beta / biotin-H3K9me3 peptide binding; further: potency means the concentration at half of the fitted maximal effect; nearly all actives have a fitted effect of over 70% in size
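HP1-beta protein (50 nM final) preincubated 30 min at room temperature with biotinylated H3(1-18)K9me3 peptide (50 nM) in PBS pH 7.4, 0.01% Tween-20, then compound added for 30 min. AlphaScreen streptavidin donor/nickel chelate acceptor beads (10 ug/mL final), 30 min dark, luminescence read.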
BAZ2B inh – inhibitors of human BAZ2B bromodomain; Q9UIF8; AlphaScreen BAZ2B-H3K14Ac peptide displacement; Potency, µM (highest dose often 114 µM), for inactives: at the highest dose activity change, negative = inhibition, usual class: inhibitors; 360,000 compounds, 4.4% hits; further: potency means the concentration at half of the fitted maximal effect; on the % scale 0 is the no-effect control and ±100 the full control effect; nearly all actives have a fitted effect of over 60% in size
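Protein-peptide AlphaScreen: BAZ2B 50 nM, b-H3K14Ac 50 nM, 1x PBS pH 7.4 + 0.01% Tween-20. Preincubation 30 min RT; cpd 30 min RT (top 110 uM); beads 20 min RT, light-protected.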
PI5P4Ka inh – PI5P4K alpha (human) kinase inhibition; P48426; PI5P4Kalpha enzyme, ADP-Glo luminescence, 60 min; stronger effect = lower value; max response, %; 330,000 compounds, 1.2% hits; active means max response of -50% or lower; inconclusive means between -30% and -50%; inactive means -30% or higher; further: value at the top dose of about 77 µM; on the % scale 0 is the no-effect control and ±100 the full control effect
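ADP-Glo luminescence end-point after a 60 min room-temperature kinase reaction. PI5P4Kalpha and substrate in HEPES pH 7.4 buffer with EGTA, 0.1% CHAPS and 5% DMSO; ATP at 5 microM final.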
KDM4E inh – inhibitors of human JMJD2E histone demethylase. 230,000 compounds, 1.6% hits. Potency, µM (top dose mostly 57.1 µM), without a hit: at the highest dose activity change, negative = inhibition, hits mostly inhibitors. JMJD2E catalytic domain, FDH-coupled NADH fluorescence (FDH is formaldehyde dehydrogenase); active means well fitted inhibition curve with a large enough effect, not every such curve was filed as active; inconclusive means small, poorly fitted or top-dose-only effect, or another doubt; inactive means no such curve, though single readings can be large or run the other way;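 further: potency means the concentration at half of the fitted maximal effect; 0% = wells with enzyme and -100% = buffer wells without enzyme; nearly all actives have a fitted effect of over 50% in size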
Active calls of the source: *; [ ] = dose if it differs, or a comment. A selection: hits, their analogues and other compounds. The true share with any hit is near 5.7%. Unless noted, the call rests on the fitted dose curve; in most records, active means well fitted inhibition curve with a large enough effect; inconclusive means small, poorly fitted or top-dose-only effect; inactive means no such curve, though single readings can be large or run the other way.

Screening Cc1cc(C2C(C#N)=C(N)SC(N)=C2C#N)c(C)s1 returned JMJD2A Tudor inh inconclusive, L3MBTL1 block -5%[11.4 µM], HP1b chromo inh 18%, BAZ2B inh -6%, PI5P4Ka inh -56* and KDM4E inh -9%.
`COc1ccccc1/C=C(/C(=O)OCC(=O)Nc1ccc(N(C)C)cc1)c1ccccc1` gave JMJD2A Tudor inh inconclusive, L3MBTL1 block inconclusive, HP1b chromo inh inconclusive, BAZ2B inh 10µM*, PI5P4Ka inh 4 and KDM4E inh -15%.
Screening Cc1ccc(CN(CCO)CCO)cc1 returned JMJD2A Tudor inh -9%, L3MBTL1 block -4%, HP1b chromo inh 38%, BAZ2B inh 4%, PI5P4Ka inh -1 and KDM4E inh -8%.
Screening O=C(c1ccc(CSc2nc3ccncc3n2Cc2ccccc2F)cc1)N1CCCCC1 returned JMJD2A Tudor inh -15%, HP1b chromo inh 36% and BAZ2B inh -9%.
`Cn1c(=O)oc2cc(S(=O)(=O)N3CCCC(C(=O)NCCc4ccc(Cl)cc4)C3)ccc21` (centres undefined) gave JMJD2A Tudor inh 1%, HP1b chromo inh 44% and BAZ2B inh 2%.
COc1ccc(/C=C2\SC(=S)N(CCC(=O)Nc3cccc(O)c3)C2=O)cc1 was read as JMJD2A Tudor inh -16%, L3MBTL1 block 5%, HP1b chromo inh 9%, BAZ2B inh 1% and PI5P4Ka inh 4.
For O=C(O)/C=C/c1cn(-c2ccccc2)nc1-c1cccc([N+](=O)[O-])c1 the results were JMJD2A Tudor inh -12%, L3MBTL1 block 1%, HP1b chromo inh 35%, BAZ2B inh -34%, PI5P4Ka inh -3 and KDM4E inh -4%.
Cc1cc(C)c2sc(N(CCN(C)C)C(=O)c3ccc4ccccc4c3)nc2c1 was read as JMJD2A Tudor inh 22µM*, HP1b chromo inh -26%[57 µM], BAZ2B inh inconclusive and PI5P4Ka inh -1.
Screening Cn1c(CNS(=O)(=O)c2ccc(F)cc2)n[nH]c1=S returned JMJD2A Tudor inh 11µM*, L3MBTL1 block 4%, HP1b chromo inh 34%, BAZ2B inh -2%, PI5P4Ka inh 2 and KDM4E inh -1%.
Screening NC(=S)n1[nH]c(-c2ccc([N+](=O)[O-])cc2)c(N=Nc2cccc([N+](=O)[O-])c2)c1=O returned JMJD2A Tudor inh 45µM*, L3MBTL1 block inconclusive, HP1b chromo inh inconclusive, BAZ2B inh 40µM*, PI5P4Ka inh inconclusive and KDM4E inh inconclusive.
O=C(Nc1ccnn1C1CCN(C2CCCCC2)CC1)c1cccc(F)c1 was read as JMJD2A Tudor inh 25µM*, HP1b chromo inh 37%, BAZ2B inh 10% and PI5P4Ka inh -1.
For COc1ccc(O)c(/C=C2/SC(=S)N(Cc3ccccc3)C2=O)c1 the results were JMJD2A Tudor inh 40µM*, HP1b chromo inh inconclusive, BAZ2B inh 32µM* and PI5P4Ka inh -9.
CCOC(=O)C1=C(C)N=c2s/c(=C\c3ccc(OCC(=O)O)cc3)c(=O)n2C1c1ccccc1 (centres undefined) was read as JMJD2A Tudor inh -32%, L3MBTL1 block 0%, HP1b chromo inh 6%, BAZ2B inh inconclusive and PI5P4Ka inh inconclusive.
COc1ccc(S(=O)(=O)N2CCN(Cc3ccc4c(c3)OCO4)CC2)cc1OC was read as JMJD2A Tudor inh -30%, HP1b chromo inh 4% and BAZ2B inh inconclusive.
For Cc1ccc(N2CC(C(=O)Nc3cccnc3)CC2=O)cc1C (centres undefined) the results were JMJD2A Tudor inh -7%, HP1b chromo inh -8%, BAZ2B inh -8% and PI5P4Ka inh -7.
For O=C(O)c1ccc(N/N=C/c2ccc(-c3cc(Cl)ccc3Cl)o2)cc1 the results were JMJD2A Tudor inh 40µM*, HP1b chromo inh -8%, BAZ2B inh 79µM*, PI5P4Ka inh -10 and KDM4E inh inconclusive.
Screening CCN(CC)CCC(C)OC(c1ccccc1)c1ccccc1 (centres undefined) returned JMJD2A Tudor inh 25µM*, HP1b chromo inh 25%, BAZ2B inh -39%, PI5P4Ka inh 7 and KDM4E inh 7%.
`CC(C)(C)CNc1cc(N2CCOCC2)ccc1[N+](=O)[O-]` gave JMJD2A Tudor inh inconclusive, L3MBTL1 block -30%, HP1b chromo inh -17%, BAZ2B inh inconclusive, PI5P4Ka inh 7 and KDM4E inh 4%.
For O=C(CN1C(=O)S/C(=C\C=C\c2ccccc2)C1=O)Nc1ccccc1C(=O)O the results were JMJD2A Tudor inh -18%, L3MBTL1 block -12%, HP1b chromo inh -3%[57 µM], BAZ2B inh -33%, PI5P4Ka inh -67* and KDM4E inh -11%.
COc1ccc(C=C2SC(=S)NC2=O)cc1 was read as JMJD2A Tudor inh -18%, HP1b chromo inh 7% and PI5P4Ka inh -86*.
`O=C(O)c1ccc2c(c1)-c1nc3ccccc3n1C2=O` gave JMJD2A Tudor inh 18µM*, HP1b chromo inh 4%, BAZ2B inh inconclusive, PI5P4Ka inh -7 and KDM4E inh inconclusive.
`COc1ccccc1N1CCN(CCCCOc2cccc3ccccc23)CC1` gave JMJD2A Tudor inh inconclusive, L3MBTL1 block -6%, HP1b chromo inh -19%, BAZ2B inh 35µM*, PI5P4Ka inh 1 and KDM4E inh -6%.
Screening O=C(c1ccccc1O)N1CCOCC1 returned JMJD2A Tudor inh 2%, L3MBTL1 block 4%, HP1b chromo inh 33%, BAZ2B inh -2%, PI5P4Ka inh 2 and KDM4E inh 4%.
O=C(CNC(=O)c1ccc2ccccc2c1)OC(C(=O)Nc1cc(C(F)(F)F)ccc1Cl)c1ccccc1 (centres undefined) was read as JMJD2A Tudor inh -18%.
CC(C)(C)c1ccc(S(=O)(=O)/N=C2\C=C(NS(=O)(=O)c3ccccc3)C(=O)c3ccccc32)cc1 was read as JMJD2A Tudor inh 25µM*, HP1b chromo inh inconclusive, BAZ2B inh 28µM* and PI5P4Ka inh inconclusive.
Screening COCCNC(C)C(=O)Nc1ccc(Br)cc1 (centres undefined) returned JMJD2A Tudor inh 4µM*, L3MBTL1 block 3%, HP1b chromo inh -35%, BAZ2B inh 50µM* and KDM4E inh -22%.
Cc1[nH]n(-c2ccccc2)c(=O)c1N=Nc1cccc([N+](=O)[O-])c1 was read as JMJD2A Tudor inh inconclusive, L3MBTL1 block -3%, HP1b chromo inh -9%, BAZ2B inh inconclusive and PI5P4Ka inh 3.
`COCCCn1c(C)csc1=Nc1cccnc1` gave JMJD2A Tudor inh -15%, L3MBTL1 block -12%, HP1b chromo inh 33%, BAZ2B inh -25%, PI5P4Ka inh 8 and KDM4E inh 3%.
For Cc1ccc(C(=O)c2ccc([N+](=O)[O-])cc2)cc1 the results were JMJD2A Tudor inh -35%, HP1b chromo inh -10%, BAZ2B inh inconclusive and KDM4E inh -4%.

Bioassay records as filed in PubChem BioAssay.
